Screening data from PubChem BioAssay.
Sampled rows, rich in hits. Any-hit rate of the full collection: about 3.6%.
mHTT-CaM PPI inh – mutant huntingtin-calmodulin interaction inhibitors – biochemical, AlphaScreen, primary screen. AlphaScreen His-mHTT/GST-CaM binding, luminescence. inhibition, % at 15 µM. hit rate 3.6% among 190,000. AID 1671202, 2021;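 also: 0% = both proteins with DMSO and 100% = one protein alone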
Pf apPOL inh – Pf-apPOL inhibitors, biochemical, fluorescence; Recombinant Pf-apPOL, molecular beacon fluorescence, 1.5 h; inhibition, % at 10 µM; hit rate 0.25% among 210,000; AID 1794808, 2022
* = called active by the depositor. Rule as the data show it: active = inhibition above about 50%; inactive = the rest.

For Cc1ccc(NC(=O)CN2CCC(c3nc(-c4cccc(F)c4)no3)CC2)c(F)c1 the results were mHTT-CaM PPI inh -14 and Pf apPOL inh -6.
`N#Cc1c(C(F)(F)F)cc(-c2cccs2)nc1SCC(=O)Nc1ccc([N+](=O)[O-])cc1` gave mHTT-CaM PPI inh 0 and Pf apPOL inh 64*.
O=C(CC(=O)c1ccccc1O)c1ccc(F)cc1 was read as mHTT-CaM PPI inh 38 and Pf apPOL inh -4.
For O=C(c1ccc(Sc2cccc(Cl)c2)c([N+](=O)[O-])c1)N1CCN(c2ccccn2)CC1 the results were mHTT-CaM PPI inh 20 and Pf apPOL inh -7.
Screening COc1ccc(NC(=O)C2CC(=O)N(C)C(=Nc3ccc(Cl)c(Cl)c3)S2)cc1 (centres undefined) returned mHTT-CaM PPI inh 85* and Pf apPOL inh 1.
For Cn1nc(C(=O)NCc2ccccc2)c2c1CCN(C(=O)c1c(F)cccc1F)C2 the results were mHTT-CaM PPI inh 2 and Pf apPOL inh 4.
Screening Cc1nn(-c2ccccc2)nc1C(=O)ON1C(=O)C2C3C=CC(O3)C2C1=O (centres undefined) returned Pf apPOL inh -72.
Screening COc1ccc(-c2oncc2-c2ccc3c(c2)OCCO3)c(O)c1 returned mHTT-CaM PPI inh 10 and Pf apPOL inh 1.
`O=C(Cc1csc(NC(=O)c2cnccn2)n1)NCc1ccco1` gave mHTT-CaM PPI inh 38 and Pf apPOL inh 4.
Screening O=C(NC(NCCc1ccccc1)C(Cl)(Cl)Cl)c1ccco1 (centres undefined) returned mHTT-CaM PPI inh -10 and Pf apPOL inh -1.
Screening COC(=O)Cc1cc(OC)c(OC)cc1[N+](=O)[O-] returned mHTT-CaM PPI inh 1 and Pf apPOL inh -1.
Screening COc1cccc(CN2CCc3nc(Nc4cc(OC)ccc4OC)ncc3C2)c1 returned mHTT-CaM PPI inh 15 and Pf apPOL inh -5.
For O=[N+]([O-])c1ccc(S(=O)(=O)N2CCN(c3ccccn3)CC2)cc1 the results were mHTT-CaM PPI inh 0 and Pf apPOL inh -1.
Screening CCC1=NN(C(=O)c2ccc(Br)cc2)C(O)(c2ccc(OC)cc2)C1 (centres undefined) returned mHTT-CaM PPI inh 59* and Pf apPOL inh -1.
CCOc1cccc2c1OC1(CCCCC1)N1N=C(c3cccs3)CC21 (centres undefined) was read as mHTT-CaM PPI inh 22 and Pf apPOL inh -21.
Screening CC(N)=Nc1sc2c(c1C#N)CCCC2 returned mHTT-CaM PPI inh -4 and Pf apPOL inh -4.
Cc1ccc(NCc2ccc([N+](=O)[O-])cc2)cc1C was read as mHTT-CaM PPI inh 60* and Pf apPOL inh -4.
Screening COc1ccccc1CN1CCc2nc(Nc3ccc4c(c3)OCCO4)ncc2C1 returned mHTT-CaM PPI inh 33 and Pf apPOL inh -3.
For CCN1CCC2(CC1)N=C(c1ccc(C)cc1)CC(c1cccc(OC)c1O)N2 (centres undefined) the results were mHTT-CaM PPI inh 10 and Pf apPOL inh -3.
For Nc1ccc(S(=O)(=O)Nc2ccc3cn[nH]c3c2)cc1 the results were mHTT-CaM PPI inh -4.
`COc1cc(CN2CCN(c3cccc(C)c3C)CC2)c([N+](=O)[O-])cc1OC` gave mHTT-CaM PPI inh 29 and Pf apPOL inh -2.
`COc1ccccc1NC(=O)Nc1cccc2cccnc12` gave mHTT-CaM PPI inh -4 and Pf apPOL inh -4.
For O=C(Cc1cccc(F)c1)N1CCC(n2nc(-c3ccsc3)ccc2=O)CC1 the results were mHTT-CaM PPI inh 35 and Pf apPOL inh -4.
For Cc1ccc(C(=O)N2CCCC2COc2ccc(C(=O)N3CCOCC3)cc2)cc1 (centres undefined) the results were mHTT-CaM PPI inh 4 and Pf apPOL inh -3.
`O=C(c1ccccn1)N1CCCC2(C1)Nc1ccccc1NC2=NC1CCCC1` (centres undefined) gave mHTT-CaM PPI inh 24 and Pf apPOL inh 0.
CCOC(=O)C(C)Oc1ccc2c(c1)OC(=Cc1cccc(Br)c1)C2=O (centres undefined) was read as mHTT-CaM PPI inh -2 and Pf apPOL inh 0.
`O=C1C(NS(=O)(=O)c2ccccc2)=CC(=NS(=O)(=O)c2ccc(F)cc2)c2ccccc21` gave mHTT-CaM PPI inh 5 and Pf apPOL inh -5.
For Cc1cc2[nH]c(C(=O)Nc3c(F)cccc3F)c(CN3CCOCC3)c2s1 the results were mHTT-CaM PPI inh 54* and Pf apPOL inh 26.
CCOC(=O)COc1ccc2c(=O)c(-c3ccc(Br)cc3)coc2c1 was read as mHTT-CaM PPI inh -5 and Pf apPOL inh -18.
For COc1ccc(Cl)cc1C(=O)N(CC1CCOC1)C1CC1 (centres undefined) the results were mHTT-CaM PPI inh -4 and Pf apPOL inh -2.
Screening CCC(C(=O)N1CCc2nc(-c3ccc(OC)cc3)ncc2C1)c1ccccc1 (centres undefined) returned mHTT-CaM PPI inh -2 and Pf apPOL inh -1.
Screening O=C(Nc1ccccc1F)C1CCN(c2ncnc3c2nc2n3CCCCC2)CC1 returned mHTT-CaM PPI inh 5 and Pf apPOL inh 96*.
O=C1C(c2ccccc2)=C(c2ccccc2)c2ccccc21 was read as mHTT-CaM PPI inh 41 and Pf apPOL inh -1.
`COc1cc(/C=C/[N+](=O)[O-])cc(Cl)c1OCc1cccc(C(=O)O)c1` gave mHTT-CaM PPI inh 57* and Pf apPOL inh -4.
Screening O=C(Nc1c2c(nn1-c1ccc(F)cc1)CSC2)C1CCCC1 returned mHTT-CaM PPI inh 57* and Pf apPOL inh -7.
For Cc1ccc(C2=NN(C(=O)CN3CCOCC3)C(c3ccccc3)C2)cc1C (centres undefined) the results were mHTT-CaM PPI inh 52* and Pf apPOL inh -2.
`O=C(CSc1ccc(-c2ccccn2)nn1)Nc1ccc(F)c(F)c1` gave mHTT-CaM PPI inh 99* and Pf apPOL inh -6.
`O=C(N/C(=C/c1ccc2c(c1)OCO2)C(=O)N1CCOCC1)c1ccccc1Br` gave mHTT-CaM PPI inh 2 and Pf apPOL inh -4.
`Cc1ccc(C(=O)N2CCC(CC(=O)NCCc3ccccc3)CC2)cc1` gave mHTT-CaM PPI inh 11 and Pf apPOL inh -2.
Screening Cc1ccnc(NC(c2ccccc2[N+](=O)[O-])c2ccc3cccnc3c2O)c1 (centres undefined) returned mHTT-CaM PPI inh 100* and Pf apPOL inh -3.
For Cc1ccc2n1CCN(C(=O)Nc1ccc(F)c(Cl)c1)C2C(C)C (centres undefined) the results were mHTT-CaM PPI inh 62* and Pf apPOL inh -8.
Screening COc1cc(OC)cc(-c2nc3n(n2)C(c2ccccc2)C2=C(CCCC2=O)N3)c1 (centres undefined) returned mHTT-CaM PPI inh 23 and Pf apPOL inh 2.
For CSc1cccc(NC(=O)CN2CCC3(CC2)N=C(c2ccc(C)cc2)C(=O)N3)c1 the results were mHTT-CaM PPI inh 26 and Pf apPOL inh -3.
CCCCNC(=O)CN1C(=O)/C(=C/c2ccccc2C)Sc2ccccc21 was read as mHTT-CaM PPI inh -4 and Pf apPOL inh -5.
`COCC(=O)N1CCCC2(C1)Nc1ccccc1NC2=NC(C)(C)C` (centres undefined) gave mHTT-CaM PPI inh 64* and Pf apPOL inh 0.
For Cn1cc2c3c(cccc31)CN(C(=O)c1ccc(Br)cc1)CC2 the results were mHTT-CaM PPI inh 54* and Pf apPOL inh -5.
Screening Nc1ccccc1NC(=O)c1cccc(C(F)(F)F)c1 returned mHTT-CaM PPI inh 10 and Pf apPOL inh -2.
COc1ccc(C2C(C#N)=C(N)Oc3n[nH]c(-c4ccc(OC)c(OC)c4)c32)cc1O (centres undefined) was read as mHTT-CaM PPI inh 10 and Pf apPOL inh -1.
